Results as given in PubChem BioAssay (NCATS).
Records with an inconclusive call do not appear. Activity calls are given as the source filed them. Unless noted, calls follow the shape of the dose curve; as a rule, active = well fitted curve in the direction sought with a large enough effect; inconclusive = small, poorly fitted or top-dose-only effect, or another doubt; inactive = no such curve, though single readings can be large; an effect the other way counts as inactive or inconclusive.

What was measured:
[1] = Cell Viability - LYMP2-001 (AID 921); also: nearly all actives have a fitted effect of over 70% in size; also: potency is read from the fitted curve at half-maximal effect
In short: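 Cellular ATP loss read by luciferase luminescence after 24 h compound exposure at 37 C in complete medium. LYMP2-001 lymphoblastoid cells, 2500/well; qHTS concentration-response data fitted with Hill equation for AC50.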

[2] = MultiTox-Fluor Cytotoxicity Assay - LYMP1-001 - Live Cells (AID 947)
[3] = Cell Viability - LYMP1-002 - Assay at 16 hr (AID 948); also: potency is read from the fitted curve at half-maximal effect
In short: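 ATP luminescence (CellTiter-Glo) was measured after 16 hr compound exposure at 37 C of 2500 lymphoblastoid LYMP1-002 cells per well. Concentration-response curves were fitted with the Hill equation to give AC50.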

[4] = MultiTox-Fluor Cytotoxicity Assay - LYMP1-002 - Live Cells (AID 955);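 also: cells exposed to compound for 16 hours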; also: potency is read from the fitted curve at half-maximal effect
In short: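 Cytotoxicity in the human lymphoblastoid line LYMP1-002 is measured as loss of live-cell protease activity after 16 h treatment in complete culture medium. AC50 is derived from Hill-equation fits of qHTS concentration-response data.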

[5] = MultiTox-Fluor Cytotoxicity Assay - LYMP1-002 - Dead Cells (AID 960); also: nearly all actives have a fitted effect of over 60% in size; also: potency is read from the fitted curve at half-maximal effect
In short: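 Acute cytotoxicity in a human lymphoblastoid line is scored as rising dead-cell protease signal after 16 hr exposure at 37 C, measured fluorometrically (485/520).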

[6] = MultiTox-Fluor Cytotoxicity Assay - LYMP1-003 - Dead Cells (AID 961); also: nearly all actives have a fitted effect of over 70% in size; also: potency is read from the fitted curve at half-maximal effect
In short: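 Dead-cell protease release, detected as bis-AAF-R110 fluorescence at 485/520 nm, was measured in LYMP1-003 cells after 16 h compound treatment at 37 C. AC50 values came from Hill-modeled qHTS curves normalized to DMSO (0%) and 15 uM tetraoctylammonium bromide (100%).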

[7] = MultiTox-Fluor Cytotoxicity Assay - LYMP1-003 - Live Cells (AID 962);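 also: cells exposed to compound for 16 hours at 37 °C; cytotoxic hits lower the live-cell protease signal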
In short: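 Cells plated at 2500 per well and incubated 5 hr; compounds added and incubated 16 hr at 37 C; MultiTox-Fluor reagent added for 60 min at room temperature; fluorescence of liberated AFC measured at 405/510 nm.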

[8] = Cell Viability - LYMP1-003 - Assay at 24 hr (AID 963); also: potency is read from the fitted curve at half-maximal effect
In short: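 Acute toxicity in LYMP1-003 lymphoblastoid cells: 24 hr compound treatment at 37 C, ATP measured with CellTiter-Glo after 30 min at room temperature. AC50 derived by fitting the Hill equation to qHTS titrations.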

[9] = Cell Viability - LYMP1-003 - Assay at 40 hr (AID 964); also: nearly all actives have a fitted effect of over 60% in size; also: potency is read from the fitted curve at half-maximal effect
In short: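 This qHTS cytotoxicity screen treats human lymphoblastoid cells (LYMP1-003) with compounds for 40 hr and quantifies cellular ATP via luciferase luminescence.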

[10] = Cell Viability - LYMP2-003 (AID 965);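 also: cells exposed to compounds for 24 h before reading; nearly all actives have a fitted effect of over 50% in size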; also: potency is read from the fitted curve at half-maximal effect
In short: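 CellTiter-Glo luminescence quantified ATP loss after 24 h compound treatment of LYMP2-003 lymphoblastoid cells at 37 C. Titration series were fitted with the standard Hill equation to give AC50.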

[11] = Cell Viability - LYMP2-004 (AID 966); also: nearly all actives have a fitted effect of over 65% in size; also: potency is read from the fitted curve at half-maximal effect
In short: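 Acute toxicity is scored as a concentration-dependent drop in intracellular ATP, quantified by luciferase luminescence, in human lymphoblastoid cells exposed to compound for 24 hr. AC50 derives from Hill-equation modelling.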

[12] = Cell Viability - LYMP2-005 (AID 967); also: potency is read from the fitted curve at half-maximal effect
In short: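 LYMP2-005 human lymphoblastoid cells (2500/well) were treated with compounds for 24 h at 37 C. Intracellular ATP was then measured by CellTiter-Glo luminescence after 30 min at room temperature. AC50 values came from Hill-equation fits of qHTS concentration-response data.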

[13] = Cell Viability - LYMP2-009 (AID 968); also: nearly all actives have a fitted effect of over 55% in size; also: potency is read from the fitted curve at half-maximal effect
[14] = Cell Viability - LYMP2-011 (AID 969); also: nearly all actives have a fitted effect of over 60% in size; also: potency is read from the fitted curve at half-maximal effect
In short: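 Acute toxicity is scored as a concentration-dependent drop in intracellular ATP of a human lymphoblastoid line after 24 hr treatment. Values are AC50s modeled with the Hill equation.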

[15] = Cell Viability - LYMP2-013 (AID 970); also: nearly all actives have a fitted effect of over 55% in size; also: potency is read from the fitted curve at half-maximal effect
In short: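 Acute toxicity was measured in human lymphoblastoid cells (2500/well) exposed to compound titrations for 24 hr, with ATP luminescence (CellTiter-Glo) as read-out and AC50 fitted by Hill equation.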

[16] = Confirmation and Secondary Assay for Modulators of Hemoglobin Beta Chain Splicing at IVS2 705 locus (AID 930);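 also: GFP fluorescence per well restored by corrected splicing of the IVS2-705 intron in EGFP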; also: potency is read from the fitted curve at half-maximal effect
In short: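 First, HeLa EGFP-705 cells are seeded at 500/well in Optimem with 2% FCS and left overnight. Next, compound or DMSO is added for 2 days. Finally wells are laser-scanned and total peak GFP intensity scored.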

[17] = biological target: Pyruvate kinase (Leishmania mexicana) (UniProt Q27686); experiment: qHTS Validation Assay for Inhibitors of Leishmania Mexicana Pyruvate Kinase (AID 945)
Chain of Pyruvate kinase (Leishmania mexicana) (Q27686 2-499 E452W): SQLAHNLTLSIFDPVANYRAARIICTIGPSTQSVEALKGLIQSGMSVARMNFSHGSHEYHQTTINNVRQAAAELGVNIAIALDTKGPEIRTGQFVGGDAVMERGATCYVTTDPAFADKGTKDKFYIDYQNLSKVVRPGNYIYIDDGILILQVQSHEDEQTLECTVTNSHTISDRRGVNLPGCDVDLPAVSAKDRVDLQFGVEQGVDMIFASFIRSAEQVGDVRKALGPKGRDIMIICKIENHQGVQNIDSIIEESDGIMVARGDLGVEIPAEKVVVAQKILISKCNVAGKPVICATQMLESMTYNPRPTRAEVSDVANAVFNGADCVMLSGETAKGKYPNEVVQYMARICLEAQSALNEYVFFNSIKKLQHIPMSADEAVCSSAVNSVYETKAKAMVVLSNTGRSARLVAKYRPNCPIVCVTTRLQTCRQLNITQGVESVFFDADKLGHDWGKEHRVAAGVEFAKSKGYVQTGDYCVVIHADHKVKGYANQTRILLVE
In short: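 qHTS eight-point titrations against 0.2 nM LmPYK (E451W) in imidazole buffer pH 7.2 with 0.5 mM PEP, 0.1 mM ADP; 1 h, room temperature. Readout: PKLight luminescence, normalized to neutral DMSO wells.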

[18] = biological target: Pyruvate kinase PKM (Homo sapiens) (UniProt P14618); experiment: qHTS Assay for Activators of Human Muscle Pyruvate Kinase (AID 954; active = well fitted curve in the direction sought with a large enough effect, not every such curve was filed as active)
Chain of Pyruvate kinase PKM (Homo sapiens) (P14618 whole entry, looked up): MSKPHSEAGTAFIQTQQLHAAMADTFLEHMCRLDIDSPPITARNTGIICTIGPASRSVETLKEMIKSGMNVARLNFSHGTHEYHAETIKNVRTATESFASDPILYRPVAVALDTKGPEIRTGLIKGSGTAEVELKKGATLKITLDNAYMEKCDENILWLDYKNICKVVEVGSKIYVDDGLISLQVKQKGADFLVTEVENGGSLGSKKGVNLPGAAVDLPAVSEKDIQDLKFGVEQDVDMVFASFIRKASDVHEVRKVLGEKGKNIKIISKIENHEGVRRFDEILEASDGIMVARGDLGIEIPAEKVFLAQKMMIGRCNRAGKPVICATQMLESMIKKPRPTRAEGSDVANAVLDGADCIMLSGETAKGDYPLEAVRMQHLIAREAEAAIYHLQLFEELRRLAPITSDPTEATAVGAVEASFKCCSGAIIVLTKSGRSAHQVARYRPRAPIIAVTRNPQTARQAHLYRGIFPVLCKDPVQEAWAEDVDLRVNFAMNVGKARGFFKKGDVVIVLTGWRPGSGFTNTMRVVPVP
In short: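 Human PKM2 activity is measured as ATP generation, detected by luciferase-coupled luminescence. The enzyme (0.1 nM) acts on 0.5 mM PEP and 0.1 mM ADP for 1 h at ambient temperature; data are normalized to uninhibited and full-inhibition wells.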

[19] = biological target: Muscarinic acetylcholine receptor M1 (Rattus norvegicus) (UniProt P08482); experiment: qHTS Assay for Antagonists of Acetylcholine Muscarinic M1 Receptor: Kinetic Measurement of Intracellular Calcium Response (AID 943);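 also: Fluo-4 calcium signal as peak divided by basal fluorescence over 4 min; series mostly up to about 35 µM; nearly all actives have a fitted effect of over 75% in size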
Chain of Muscarinic acetylcholine receptor M1 (Rattus norvegicus) (P08482 whole entry, looked up): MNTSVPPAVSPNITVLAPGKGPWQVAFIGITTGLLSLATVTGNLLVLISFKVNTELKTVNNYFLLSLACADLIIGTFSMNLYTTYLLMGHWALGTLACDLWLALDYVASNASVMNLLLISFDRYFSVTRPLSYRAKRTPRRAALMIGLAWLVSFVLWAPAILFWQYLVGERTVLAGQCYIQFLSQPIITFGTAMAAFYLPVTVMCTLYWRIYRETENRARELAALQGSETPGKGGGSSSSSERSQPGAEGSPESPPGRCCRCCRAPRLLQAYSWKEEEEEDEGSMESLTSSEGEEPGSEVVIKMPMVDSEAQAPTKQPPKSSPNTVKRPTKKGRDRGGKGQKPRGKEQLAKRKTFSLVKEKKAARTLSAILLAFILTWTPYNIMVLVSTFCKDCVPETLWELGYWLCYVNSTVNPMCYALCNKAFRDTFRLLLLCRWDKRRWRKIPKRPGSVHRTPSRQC
In short: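 Intracellular calcium flux, recorded with Fluo-4 in a kinetic plate reader, served as signal; the response to carbachol at EC80 (100 nM final) was taken as maximal over minimal fluorescence after a 10 min compound pre-incubation in rat M1-CHO cells.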

[20] = biological target: Muscarinic acetylcholine receptor M1 (Rattus norvegicus) (UniProt P08482); experiment: qHTS Assay for Antagonists of Acetylcholine Muscarinic M1 Receptor: Measurement of IP-One Response (AID 944); also: nearly all actives have a fitted effect of over 75% in size
In short: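 Steps: plate transfected CHO-M1 cells overnight; add test compound, 10 min; add carbachol (200 nM, EC80) in stimulation buffer with LiCl; incubate 30 min; add labelled IP1 tracer and anti-IP1 antibody in lysis buffer; read HTRF after 10 min.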

Measured: Potency

ClC(Cl)Cl
not listed: [16] | [17] | [18] | [19] | [20]
inactive: all other assays above

c1ccc2ccccc2c1
not listed: [16] | [17] | [18] | [19] | [20]
inactive: all other assays above

Nc1ccc(N=Nc2ccccc2)c(N)n1
active: [16] 20 µM
not listed: [17] | [18] | [19] | [20]
inactive: all other assays above

OCC(O)CO
not listed: [16] | [17] | [18] | [19] | [20]
inactive: all other assays above

NCCN
not listed: [16] | [17] | [18] | [19] | [20]
inactive: all other assays above

Nc1nccs1
not listed: [17] | [18] | [19] | [20]
inactive: all other assays above

CCCCO
not listed: [16] | [17] | [18] | [19] | [20]
inactive: all other assays above

OB(O)O
not listed: [5] | [16] | [17] | [18] | [19] | [20]
inactive: all other assays above

CCOC(C)OCC
not listed: [16] | [17] | [18] | [19] | [20]
inactive: all other assays above

Nc1ncnc2c1ncn2[C@H]1CC[C@@H](CO)O1
not listed: [17] | [18] | [19] | [20]
inactive: all other assays above

CN1CCc2c(c3ccccc3n2Cc2ccccc2)C1
inactive: [16]

O.O.O.O.O.O.O.O=S(=O)([O-])[O-].[Co+2]
inactive: [2] | [3] | [4] | [6] | [7] | [8] | [10] | [15]

CC(C)c1nc(N(C)S(C)(=O)=O)nc(-c2ccc(F)cc2)c1/C=C/C(O)CC(O)CC(=O)O (stereo not given)
inactive: [16]

C=CC(C)(O)CC/C=C(\C)CCC=C(C)C (stereo not given)
inactive: [16]

CC(C)(C)CC(C)(C)c1ccc(OCCO)cc1
not listed: [1] | [16] | [17] | [18] | [19] | [20]
inactive: all other assays above

CC(=O)Oc1cccc(C(=O)O)c1OC(C)=O
inactive: [16]

N#Cc1ccc2c(c1)N(CCCN1CCC(O)CC1)c1ccccc1S2
inactive: [16]

C[C@H](CCC(=O)O)[C@H]1CC[C@H]2[C@@H]3CC[C@@H]4C[C@H](O)CC[C@]4(C)[C@H]3C[C@H](O)[C@]12C
not listed: [5] | [12] | [16] | [17] | [18] | [19] | [20]
inactive: all other assays above

O=C(O)[C@H]1C(=CCO)O[C@H]2CC(=O)N12
inactive: [16]

O=C(CCCCCCCCCCCCC1CCCC1)Nc1ccc(S(=O)(=O)c2ccc(NC(=O)CCCCCCCCCCCCC3CCCC3)cc2)cc1
inactive: [16]

COc1cc(S(C)=O)ccc1-c1nc2ncccc2[nH]1 (stereo not given)
inactive: [16]

CCCc1nc(C(C)(C)O)c(C(=O)OCc2oc(=O)oc2C)n1Cc1ccc(-c2ccccc2-c2nn[nH]n2)cc1
inactive: [16]

CO/N=C(/C(=O)N[C@@H]1C(=O)N2C(C(=O)O)=C(COC(N)=O)CS[C@H]12)c1ccco1
not listed: [5] | [16] | [17] | [18] | [19] | [20]
inactive: all other assays above

CCOC(=O)C1=C(COCCN)NC(C)=C(C(=O)OC)C1c1ccccc1Cl (stereo not given)
inactive: [16]

CC(=O)Oc1cccc2c1C(=O)c1c(OC(C)=O)cc(C(=O)O)cc1C2=O
inactive: [16]

C=C1C(CCl)(CCl)C2(Cl)C(Cl)C(Cl)C1(Cl)C2(Cl)Cl (stereo not given)
inactive: [4] | [7]
active: [1] 39.8 µM | [3] 50.1 µM | [5] 31.6 µM | [6] 50.1 µM | [8] 50.1 µM | [10] 50.1 µM | [11] 39.8 µM | [13] 39.8 µM | [14] 50.1 µM | [15] 50.1 µM

C[C@@](Cc1ccc(O)c(O)c1)(NN)C(=O)O
inactive: [17] | [18]

CC1CCCC(C)N1NC(=O)c1ccc(Cl)c(S(N)(=O)=O)c1 (stereo not given)
inactive: [16]

CC(=O)N=c1sc(S(N)(=O)=O)nn1C
inactive: [16]

Cc1cc(C)c(NC(=O)C[C@H](CC(=O)O)c2cccc3ccccc23)c(C(=O)N2CCC3(CCCC3)CC2)c1
inactive: [19] | [20] | [17] | [18]

CC(=O)Nc1ccc(OC(=O)c2ccccc2O)cc1
inactive: [16]

O=C(O)CCC(=O)c1ccc(-c2ccccc2)cc1
inactive: [16]

NCC(O)CC(=O)O (stereo not given)
inactive: [16]

CC1CCC(NC(=O)N(CCCl)N=O)CC1 (stereo not given)
inactive: [16]

CC/C=C\C/C=C\C/C=C\CCCCCCCC(=O)O
active: [10] 39.8 µM | [13] 50.1 µM
inactive: [3] | [4] | [5] | [6] | [7] | [8]

Cc1cccc(C)c1NC(=O)C1CCCCN1C (stereo not given)
inactive: [16]

O=C1c2ccccc2C(=O)c2c1ccc(O)c2O
inactive: [16]

C[C@H]1O[C@@H](O[C@H]2[C@@H](O)C[C@H](O[C@H]3[C@@H](O)C[C@H](O[C@H]4CC[C@@]5(C)[C@H](CC[C@@H]6[C@@H]5C[C@@H](O)[C@]5(C)[C@@H](C7=CC(=O)OC7)CC[C@]65O)C4)O[C@@H]3C)O[C@@H]2C)C[C@H](O)[C@@H]1O
active: [1] 0.316 µM | [3] 0.199 µM | [4] 0.501 µM | [6] 1.58 µM | [8] 0.251 µM | [9] 0.158 µM

CC[C@H]1OC(=O)[C@H](C)[C@@H](O[C@H]2C[C@@](C)(OC)[C@@H](O)[C@H](C)O2)C(C)[C@@H](O[C@@H]2O[C@H](C)C[C@H](N(C)C)[C@@H]2O)[C@](C)(OC)C[C@@H](C)C(=O)[C@H](C)[C@@H](O)[C@]1(C)O (stereo not given in full)
inactive: [16]

O=c1n(CC2CO2)c(=O)n(CC2CO2)c(=O)n1CC1CO1 (stereo not given)
active: [1] 31.6 µM | [3] 39.8 µM | [6] 50.1 µM | [8] 39.8 µM | [9] 15.8 µM | [10] 31.6 µM | [12] 20 µM | [13] 39.8 µM | [14] 39.8 µM | [15] 50.1 µM
inactive: [2] | [7]
